The values below come from PubChem BioAssay.

The nature of test [1]: resazurin metabolic signal in HepG2 cells – cell-based, resazurin fluorescence, 24 h, PK04 Diversity Set, profiling panel (AID 1172). Further: test concentration not given here. As to conditions: HepG2 viability, higher = more signal. (In general: Alamar Blue is a resazurin reagent that responds to reducing activity.)
A short description of test [2]: budding yeast growth changes without added modifier – OD600, strain BY4716, 24 h, basal condition, primary screen (AID 1173). Conditions: S. cerevisiae BY4716 growth, OD600, 24 h; higher = more signal, called active from +8 up or from −8 down.
Test [3] in a line: viability profiling in MM1S myeloma cells – cell-based, resazurin fluorescence, basal, 24 h, PK04 Diversity Set, profiling panel (AID 1174). Further: test concentration not given here. Conditions: higher = more signal, called active from +8 up or from −8 down.
The target of test [4] is Dihydroorotate dehydrogenase (quinone), mitochondrial (Plasmodium falciparum (isolate 3D7)) (UniProt Q08210). The test can be described thus: inhibition of P. falciparum DHODH – biochemical, C-terminal His tag, absorbance 600 nm, primary screen (AID 1175).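 Further: recombinant parasite enzyme with a five histidine tag at its C terminus; test concentration not given here.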 As to conditions: PfDHODH enzyme, DCIP absorbance 600 nm; higher = more signal, called active from +8 up or from −8 down.

Test [5] is described as follows: inhibition of PAO1 biofilm formation – strain PAO1, LB-PBS medium, absorbance 600 nm, primary screen (AID 1176). Further: test concentration not given here. As to conditions: P. aeruginosa PAO1 growth/biofilm, A600, 12 h; higher = more signal.
Test [6] can be described thus: growth modulation of vineyard yeast isolate – strain RM11-1a, OD600, basal, 24 h, primary screen (AID 1177).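 Further: cultures grown under basal conditions with no added stressor; test concentration not given here.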 As to conditions: S. cerevisiae RM11-1a growth, OD600, 24 h; higher = more signal, called active from +8 up or from −8 down.
Test [7] can be described thus: growth of efflux-deficient E. coli DRC39 – strain DRC39, OD650, 24 h, E. coli filamentation inducers, primary screen (AID 1178).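 Further: growth measured as culture turbidity by optical density at 650 nm; test concentration not given here.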 Conditions: E. coli DRC39 acrAB, higher = more signal, called active from +8 up or from −8 down.
The nature of test [8]: growth of efflux-deficient E. coli DRC39 – strain DRC39, OD650, 48 h, E. coli filamentation inducers, primary screen (AID 1179).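 Further: screen aims at cell division blockers that make cells filament.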 Conditions: E. coli DRC39 delta-acrAB growth, higher = more signal, called active from +8 up or from −8 down.
Test [9] can be described thus: viability profiling in RPMI8226 myeloma cells – cell-based, resazurin fluorescence, basal, 24 h, PK04 Diversity Set, profiling panel (AID 1180).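 Further: RPMI8826 multiple myeloma cell line at 5000 cells per well; test concentration not given here.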 Conditions: higher = more signal.
Test [10] addresses E3 ubiquitin-protein ligase XIAP (Homo sapiens) (UniProt P98170). The test can be described thus: small molecules binding XIAP protein – biophysical, small-molecule microarray, fluorescence 635 nm, primary screen (AID 1181).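 Further: score merges 667 nm emission and signal to noise over triplicate slides.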 Conditions: higher = more signal.

Activity calls are given as the source filed them. Unless noted, how the calls were made is not given here.

Sequence of Dihydroorotate dehydrogenase (quinone), mitochondrial (Plasmodium falciparum (isolate 3D7)) (Q08210 whole entry, looked up): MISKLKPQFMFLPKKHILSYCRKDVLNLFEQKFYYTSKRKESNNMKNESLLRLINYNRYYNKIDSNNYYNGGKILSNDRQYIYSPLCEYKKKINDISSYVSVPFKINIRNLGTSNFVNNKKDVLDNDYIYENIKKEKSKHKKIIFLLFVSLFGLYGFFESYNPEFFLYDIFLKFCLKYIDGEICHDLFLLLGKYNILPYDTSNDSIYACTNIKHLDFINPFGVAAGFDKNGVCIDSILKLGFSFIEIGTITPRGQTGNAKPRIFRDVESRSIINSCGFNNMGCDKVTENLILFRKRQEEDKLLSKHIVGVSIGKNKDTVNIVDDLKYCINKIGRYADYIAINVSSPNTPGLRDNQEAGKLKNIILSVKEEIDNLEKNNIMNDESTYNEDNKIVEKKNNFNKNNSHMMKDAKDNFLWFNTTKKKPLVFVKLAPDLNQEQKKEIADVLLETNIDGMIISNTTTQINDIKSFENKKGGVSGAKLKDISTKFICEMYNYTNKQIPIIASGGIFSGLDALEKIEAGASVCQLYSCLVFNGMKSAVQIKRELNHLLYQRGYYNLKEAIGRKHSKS
Sequence of E3 ubiquitin-protein ligase XIAP (Homo sapiens) (P98170 whole entry, looked up): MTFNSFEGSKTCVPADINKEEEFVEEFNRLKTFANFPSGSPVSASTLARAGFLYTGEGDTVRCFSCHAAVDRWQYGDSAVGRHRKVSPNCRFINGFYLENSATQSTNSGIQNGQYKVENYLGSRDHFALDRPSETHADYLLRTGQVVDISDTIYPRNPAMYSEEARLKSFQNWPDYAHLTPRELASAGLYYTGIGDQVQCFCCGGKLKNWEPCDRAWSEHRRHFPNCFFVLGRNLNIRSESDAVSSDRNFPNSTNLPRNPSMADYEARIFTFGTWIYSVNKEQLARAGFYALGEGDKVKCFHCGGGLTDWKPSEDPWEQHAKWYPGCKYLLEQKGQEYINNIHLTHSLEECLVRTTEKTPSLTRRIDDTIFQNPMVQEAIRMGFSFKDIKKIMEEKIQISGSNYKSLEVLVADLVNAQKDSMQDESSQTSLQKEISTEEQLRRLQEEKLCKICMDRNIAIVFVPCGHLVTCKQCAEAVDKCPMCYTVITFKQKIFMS

With `COc1ccccc1CN1C(=O)c2ccccc2[C@@H](C(=O)NCC(F)(F)F)[C@@H]1c1ccc(CO)cc1`, the z-score in test [1] was 1.06; in [2] it was 0.403 (inactive); in test [3] it was -1.15 (inactive); in test [5], 0.512 (inactive); in [6], -0.0178 (inactive); in [7], 0.796 (inactive). The values for the z-score in [8] and in test [9] were 1.69 (inactive) and 0.268, respectively. The figures for the composite z-score in test [4] and in test [10] were 0.338 (inactive) and -0.148, respectively.
Turning to `C#CCCCON=C1C[C@@H](O)[C@@H](O)[C@@H]2[C@@H]3C(=O)N(CCC(=O)OCC)C(=O)[C@@H]3CC[C@@H]12`, the z-score is -0.0517 in test [1]; -0.395 (inactive) in test [2]; -1.01 (inactive) in test [3]; -0.0485 (inactive) in test [5]; -0.538 (inactive) in test [6]; 0.122 (inactive) in test [7]. In addition, the z-score in test [8] was 0.529 (inactive); in test [9], -0.739. In addition, the composite z-score in test [4] was 0.175 (inactive); in [10] it was -0.212.
For `COc1ccc(-c2ccc3c(n2)CCCN3CC(O)CN2CCCc3nc(C)c(C)cc32)cc1` (stereo not given), the z-score is -0.671 in [1]; -1.75 (inactive) in test [2]; -0.559 (inactive) in test [3]; 0.274 (inactive) in test [5]; -0.256 (inactive) in [6]; 0.975 (inactive) in test [7]. Also, the z-score in test [8] was 0.65 (inactive); in [9], -0.836. The composite z-score in [4] is 1.18 (inactive); in [10] it was 1.15.
For `COc1ccc(O[C@H]2C=C[C@@H](c3ccccc3)O[C@@H]2COC(=O)CCC(C)=NO[C@H](C)c2cn([C@@H]3COC[C@H]3O)nn2)cc1`, the z-score in test [1] is 0.896; in test [2] it was -0.419 (inactive); in test [3], -0.191 (inactive); in [5], -0.467 (inactive); in test [6] it was -0.572 (inactive); in test [7], -1.09 (inactive). The figures for the z-score in test [8] and in test [9] were -0.033 (inactive) and 0.18, respectively. Moreover, the composite z-score in test [4] was -4.78 (inactive); in test [10], -0.138.
Turning to `COc1ccc(O[C@H]2C=C[C@@H](c3ccccc3)O[C@@H]2COC(=O)CCC(C)=NOC(C)CN2CCCCc3nc(C)c(C)cc32)cc1` (stereo not given in full), the z-score in test [1] was 0.957; in [2], 0.756 (inactive); in test [3], 1.1 (inactive); in test [5] it was -0.279 (inactive); in test [6], 0.181 (inactive); in test [7], 0.825 (inactive). For the same compound, the z-score in test [8] was 0.42 (inactive); in test [9], 0.948. The composite z-score is 0.0159 (inactive) in test [4] and 0.533 in test [10].
Take `O=C1O[C@@H](c2ccccc2)[C@@H](c2ccccc2)N2[C@@H](c3ccccc3OCCO)[C@]3(C(=O)Nc4ccc(C#CCCO)cc43)[C@@H](C(=O)O)[C@H]12`: the z-score in test [1] is -0.307; in test [2] it was -1.28 (inactive); in [3], 0.649 (inactive); in [5] it was -0.681 (inactive); in test [6], -0.282 (inactive); in test [7] it was 0.0701 (inactive). The z-score was -0.781 (inactive) in test [8] and 0.183 in [9]. Moreover, the composite z-score in [4] is -2.05 (inactive); in test [10], 0.32.
On to `CC(C)(C)OC(=O)CC[C@]1(C(=O)NCc2ccccc2)N=C(c2ccc(OCCCO)cc2)O[C@H]1c1ccccc1`, for which the z-score in test [1] was 0.461; in test [2], 0.69 (inactive); in [3] it was -0.768 (inactive); in [5], 0.469 (inactive); in [6] it was 0.543 (inactive); in [7], 0.732 (inactive). Moreover, the z-score is 0.03 (inactive) in test [8] and -0.135 in test [9]. Moreover, the figures for the composite z-score in test [4] and in test [10] were 0.218 (inactive) and -0.16, respectively.
Turning to `C[C@H]1Cc2c(-c3ccccc3)nc3c(c2CO1)CN(CCOc1ccccc1)CC3`, the z-score in test [1] was -0.33; in test [2] it was -1.97 (inactive); in [3], 0.0723 (inactive); in [5] it was 1.17 (inactive); in test [6], 0.671 (inactive); in test [7], 1.67 (inactive). Moreover, the z-score in [8] was -0.176 (inactive); in test [9] it was 0.678. Besides, the composite z-score in test [4] is -0.0439 (inactive); in test [10] it was -0.0599.
For `CC(C)[C@H](NC(=O)OC(C)(C)C)[C@@H](O)CC(=O)OC(C)(C)C`, the z-score in test [1] was -0.811; in test [2], -0.448 (inactive); in [3], 0.351 (inactive); in [5], -0.506 (inactive); in test [6] it was 0.259 (inactive); in test [7] it was -1.69 (inactive). The z-score is -0.998 (inactive) in test [8] and 0.496 in [9]. For the same compound, the composite z-score in [4] is 0.0945 (inactive); in [10] it was -0.102.
For the compound `O=C1[C@H]2[C@H]3[C@H](O)[C@H](O)CC(=NOC[C@@H](O)COCc4ccco4)[C@H]3CC[C@H]2C(=O)N1c1cccc(Oc2ccccc2)c1`, the z-score was 0.957 in [1]; 0.22 (inactive) in [2]; -0.654 (inactive) in [3]; 0.741 (inactive) in test [5]; -0.183 (inactive) in test [6]; 0.916 (inactive) in [7]. The z-score was 1.33 (inactive) in test [8] and -0.192 in [9]. The composite z-score in test [4] was -0.365 (inactive); in test [10] it was -0.295.
For `CC(C)(C)OC(=O)CC[C@]1(C(N)=O)COC(c2ccc(OCCCO)cc2)=N1`, the z-score in [1] was -0.722; in test [2], 0.0462 (inactive); in test [3], -1.43 (inactive); in [5], 0.134 (inactive); in test [6], -0.788 (inactive); in test [7] it was -0.34 (inactive). For the same compound, the z-score was 0.381 (inactive) in [8] and -0.751 in test [9]. In addition, the composite z-score is 0.0996 (inactive) in test [4] and 0.276 in test [10].
Turning to `CC(CCC(=O)OC[C@H]1O[C@H](C#Cc2ccccc2)C=C[C@@H]1Oc1ccc(C)cc1)=NO[C@@H](C)c1cn([C@H](CO)Cc2ccccc2)nn1`, the z-score was 0.0474 in [1]; 0.542 (inactive) in test [2]; 0.925 (inactive) in test [3]; -0.786 (inactive) in [5]; -0.0398 (inactive) in test [6]; -0.26 (inactive) in test [7]. The z-score was -1.24 (inactive) in [8] and 0.911 in test [9]. Moreover, the composite z-score in test [4] was -2.15 (inactive); in [10], -0.338.
`COc1cccc([C@@H]2Oc3ccc(Br)cc3C(=O)[C@H]2O)c1`: the z-score was -0.41 in [1]; -14.5 (active) in [2]; -1.99 (inactive) in test [3]; -0.0782 (inactive) in [5]; -0.361 (inactive) in [6]; 0.255 (inactive) in test [7]. The z-score in [8] is 0.139 (inactive); in test [9], -1.02. Besides, the composite z-score is -0.071 (inactive) in [4] and -0.391 in [10].
